# Shown are actives, neighbours in structure and some others; about 13% of the full set was active somewhere.
# miR-21 act: qHTS Assay for Modulators of miRNAs and/orActivators of miR-21; HeLa miR-21 FLuc reporter, luciferase, 48 h; Potency, µM (highest dose often 38.3 µM), hits mostly activators; 340,000 tested, under 10 active; AID 2288, 2010;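 also: miR-21 action dims this reporter so a rising signal means less miR-21 action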
#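 Luminescence from a firefly luciferase reporter carrying a miR-21 binding site downstream, stably expressed under a CMV promoter in HeLa cells that make miR-21 endogenously, reports miRNA modulation after 48 h compound exposure up to approximately 40uM final.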
# KDM4E inh: qHTS Assay for Inhibitors of Human Jumonji Domain Containing 2E (JMJD2E). JMJD2E catalytic domain, FDH-coupled NADH fluorescence (FDH is formaldehyde dehydrogenase). Potency, µM (series often up to 57.1 µM), most hits filed as inhibitors. 230,000 compounds, 1.6% hits. AID 2147, 2009; active = well fitted inhibition curve with a large enough effect, not every such curve was filed as active; inconclusive = small, poorly fitted or top-dose-only effect, or another doubt; inactive = no such curve, though single readings can be large or run the other way; also: nearly all actives have a fitted effect of over 50% in size
# Sfp PPTase inh: qHTS Assay for Inhibitors of Bacillus subtilis Sfp phosphopantetheinyl transferase (PPTase); 4'-phosphopantetheinyl transferase ffp (Bacillus subtilis), Q9F4F7; Biochemical Sfp PPTase activity, qHTS; Potency, µM, most hits filed as inhibitors; 310,000 compounds, 3.5% hits; AID 1490, 2009;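 also: the enzyme is Sfp with the accession as filed and its product quenches rhodamine fluorescence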
#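 Compounds were incubated with enzyme (final 15 nM) for 15 min at room temperature before substrate addition started the reaction. Fluorescence at 525 nm excitation, 598 nm emission was recorded immediately and after 30 minutes.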
# ALDH1A1 block: qHTS Assay for Inhibitors of Aldehyde Dehydrogenase 1 (ALDH1A1); 220,000 compounds, 7.3% hits; Purified ALDH1A1, NADH fluorescence, propionaldehyde substrate; Aldehyde dehydrogenase 1A1 (Homo sapiens), P00352; AID 1030, 2008; Potency, µM (titrated, usually from 75.3 µM), most hits filed as inhibitors; active = well fitted inhibition curve with a large enough effect, not every such curve was filed as active; inconclusive = small, poorly fitted or top-dose-only effect, or another doubt; inactive = no such curve, though single readings can be large or run the other way
# Lamin A splicing: qHTS Assay for Modulators of Lamin A Splicing; Potency, µM (doses to about 46.1 µM), actives largely listed as inhibitors; HeLa LMNA splicing GFP/RFP minigene ratio, 48 h; 200,000 compounds, 0.01% hits; active = well fitted inhibition curve with a large enough effect in the signal ratio, with a control signal flat, not every such curve was filed as active; inconclusive = small, poorly fitted or top-dose-only effect, or effect the other way, or a change in a side signal; the % refers to the signal ratio
#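 S3 HeLa cells stably expressing lamin A-EGFP splicing minigene plus DsRed2, 600 cells/well, 48 h compound exposure at 37C. Laser-scanning cytometry; analysed as GFP (500-530 nm)/RFP (575-640 nm) total intensity ratio; 0.5% DMSO vehicle.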
# G9a inh: qHTS Assay for Inhibitors of Histone Lysine Methyltransferase G9a. Histone-lysine N-methyltransferase EHMT2 (Homo sapiens), Q96KQ7. G9a H3K9 monomethylation, AlphaScreen, 2 h. Potency, µM (series often up to 102 µM), usual class: inhibitors. 350,000 compounds, 8.8% hits. AID 504332, 2011; also: nearly all actives have a fitted effect of over 75% in size
# Target sequence (Q96KQ7 913-1193 limits assumed): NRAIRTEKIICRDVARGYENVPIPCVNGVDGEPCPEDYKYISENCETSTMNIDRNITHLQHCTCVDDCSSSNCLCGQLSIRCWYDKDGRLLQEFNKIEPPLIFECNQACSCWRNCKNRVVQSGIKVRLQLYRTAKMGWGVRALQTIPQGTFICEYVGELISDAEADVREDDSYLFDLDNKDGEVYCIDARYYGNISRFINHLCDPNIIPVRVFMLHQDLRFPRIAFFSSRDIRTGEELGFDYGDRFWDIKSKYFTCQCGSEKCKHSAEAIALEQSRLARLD
#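 Enzyme 20 nM + cpd, 15 min RT; add b-H3K9 pep 500 nM / SAM 20 uM; 2 h RT; anti-H3K9me1 Ab 0.5 ug/mL + SA donor / anti-rabbit acceptor beads 20 ug/mL each, 10 min; AlphaScreen read.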
# A number is an active result; . = inactive; ? = inconclusive; / = no result given; [ ] = another dose, or the depositor's remark. Unless noted, calls follow the shape of the dose curve; as a rule, active = well fitted curve in the direction sought with a large enough effect; inconclusive = small, poorly fitted or top-dose-only effect, or another doubt; inactive = no such curve, though single readings can be large; an effect the other way counts as inactive or inconclusive.
SMILES,miR-21 act,KDM4E inh,Sfp PPTase inh,ALDH1A1 block,Lamin A splicing,G9a inh
CC(C)C(=O)NNc1nc2ccccc2s1,.,.,.,.,.,.
COC(=O)N/N=C/c1ccc(-c2cccc(Cl)c2)o1,.,.,.,.,.,?
COc1ccc(/C=C/C(=O)NCCN=C2NS(=O)(=O)c3ccccc32)cc1,.,.,.,.,.,.
CC1=C/C(=N\NC(=S)Nc2cccnc2)CC(C)(C)C1,.,.,.,12µM,?,?
O=C(COC(=O)c1cc(Br)ccc1O)NNC(=O)c1ccc(Cl)cc1,/,/,/,/,/,45µM
COc1cccc(N2CC(C(=O)Nc3nnc(SCC(=O)N4CCOCC4)s3)CC2=O)c1 (stereo unspecified),.,/,.,/,/,.
Cc1cc2cc(CN(Cc3ccco3)C(=O)NCc3ccccc3)c(=O)[nH]c2cc1C,.,?,.,?,.,50µM
CCOc1ccc(C(=O)/C=C/c2ccc(OC)c(OC)c2)cc1,.,?,.,.,?,?
C[C@@](N)(C(=O)O)c1ccc(S(=O)(=O)O)cc1,/,.,?,.,/,/
CN(C)Cc1ccccc1-c1cc(N(C)C)ncn1,/,.,.,.,.,/
CCc1ccc(-c2nc(CS(=O)CC(=O)NCCc3ccccc3)c(C)o2)cc1 (stereo unspecified),.,/,.,/,/,79.4µM
O=C(C[C@@H](C(=O)O)N1CCOCC1)c1ccccc1,/,/,/,.[13.5 µM],/,/
C=CCn1c(SCc2nc3ccccc3c(=O)[nH]2)nc2ccccc2c1=O,.,?,50µM,?,.,7.9µM
CC1=NN(Cc2ccccc2)C(=O)C1C(c1ccc(Cl)cc1)C(C#N)C#N (stereo unspecified),.,.,.,25µM,.,?
CSc1nn2c(C(F)(F)F)cc(C(F)(F)F)nc2c1C(N)=O,.,.,.,.,.,.
O=C(Nc1cccc(S(=O)(=O)NC2=NCCCCC2)c1)c1cc(-c2ccc(Cl)cc2)nc2ccccc12,.,?,.,?,.,.
Cc1nn(-c2ccccc2)c2c1C(c1ccc(Br)s1)C(C#N)=C(N)O2 (stereo unspecified),.,.,.,3.16µM,/,15.8µM
Cc1ccc2nc(NC(=O)Cc3cccs3)sc2c1,.,.,.,7.9µM,?,.
Cc1cc(Nc2ccc(C)c(Cl)c2)n2nc(Cc3ccccc3)nc2n1,.,/,/,/,/,.
Cc1nc2ccccc2c(=O)n1-c1ccc(NC(=O)C(F)(F)F)cc1,.,/,/,/,.,.
Cc1nn(-c2ccccc2)c(N)c1Sc1ccccc1[N+](=O)[O-],.,.,.,?,.,.
CCOc1ccc(C(=O)Nc2ccccc2N2CCN(C(=O)c3ccccc3)CC2)cc1[N+](=O)[O-],.,/,.,/,/,/
CC(C)N1CC(COc2ccc(Cl)cc2Cl)OC1=O (stereo unspecified),.,/,.,/,/,.
Cc1ccc2c(c1)CCCN2C(=O)c1cc2ccccc2oc1=O,.,.,.,14µM,.,?
COc1ccc(N2CC(C(=O)Nc3nnc(SCC(=O)N4CCCC4)s3)CC2=O)cc1 (stereo unspecified),.,/,.,/,/,/
SMILES,miR-21 act,KDM4E inh,Sfp PPTase inh,ALDH1A1 block,Lamin A splicing,G9a inh
O=C(c1ccc2ccccc2c1)N1CCN(c2ccc(C(F)(F)F)cn2)CC1,.,.,.,15.8µM,?,.
CC(=O)N1CCC[C@@]2(CCN(C(c3ccccc3)c3ccccc3)C2)C1,/,/,.,.,/,.[12.7 µM]
O=C(N/N=C/c1sc2ccccc2c1O)c1cccc2ccccc12,.,25µM,.,.,?,.
Cc1cc(N=Nc2ccc(C)c(N=Nc3cc(C)c(N)cc3N)c2)c(N)cc1N,.,?,?,/,/,40µM
CCOc1ccc(NC(=O)CN(C)C(=O)c2sc3ccccc3c2Cl)cc1OCC,/,/,/,/,/,.[2.33 µM]
CC(=O)N(c1cccc(Cl)c1)c1nc(C)cc(C)c1C#N,.,.,.,/,/,.[12.7 µM]
